# Data as given in PubChem BioAssay.
# Unmarked numbers belong to inactive results. For some assays here: Results with a measured potency or affinity are listed apart. Calls of active or inactive are those of the source. Unless noted, no rule for the calls is given here.
# Legend:
# [1] = antimalarial activity against Dd2 strain (AID 2302;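 active = growth inhibition above 50% at the single 2 µM test dose, taken to imply half-maximal potency below 2 µM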;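 also: 0% = DMSO untreated growth and 100% = chloroquine plus artemisinin killed control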); details: P. falciparum Dd2 in RBCs, LDH growth readout, 72 h; at 2 µM; stronger effect = higher value
# [2] = human hepatoma cell viability loss – ATP luminescence, cytotoxicity control for P. falciparum antimalarial project, primary screen (AID 2303;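 active = inhibition above 50%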;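 also: 0% = DMSO wells and 100% = digitonin-killed cells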); details: HepG2 viability, 24-48 h, at 10 µM, stronger effect = higher value
# [3] = molecular target: L-lactate dehydrogenase (Plasmodium falciparum (isolate CDC / Honduras)) (UniProt Q27743); test: PfLDH activity inhibition – cell lysate, 3D7 strain, counter-screen for P. falciparum growth inhibition project (AID 2304);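 also: 0% = vehicle and 100% = reference inhibitor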; details: P. falciparum 3D7 crude extract, LDH APAD/NBT absorbance; at 2 µM; stronger effect = higher value
# [4] = inhibition of 3D7 malaria parasite growth – strain 3D7 (AID 2306);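 also: 0% = DMSO wells and 100% = chloroquine plus artemisinin control wells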; details: P. falciparum 3D7 erythrocytic growth, LDH absorbance, 72 h; at 2 µM; stronger effect = higher value
# [5] = molecular target: Calcium-dependent protein kinase 1 (Plasmodium falciparum (isolate 3D7)) (UniProt P62344); test: PfCDPK1 kinase inhibitors, biochemical, TCAMS library (AID 1159585; cut-off not given, nearly all actives have IC50 up to about 0.98 µM;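 also: inhibitors leave more ATP so luminescence rises with inhibition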); details: recombinant PfCDPK1, Kinase-Glo ATP depletion luminescence
# [6] = molecular target: Plasmodium falciparum protein kinase 6 (PK6, PF3D7_1337100) (UniProt Q8IDW1); test: PfPK6 kinase inhibitors, biochemical, TCAMS library (AID 1159586); details: recombinant PfPK6, Kinase-Glo ATP depletion luminescence
# [7] = molecular target: Protein kinase 7 (PK7), Plasmodium falciparum 3D7 (PF3D7_0213400) (UniProt Q7YTF7); test: inhibition of Plasmodium PK7 catalytic activity – biochemical, TCAMS antimalarial set, Kinase-Glo luminescence (AID 1159587); details: recombinant PfPK7, Kinase-Glo ATP depletion luminescence
# [8] = molecular target: Calcium-dependent protein kinase 4 (Plasmodium falciparum (isolate 3D7)) (UniProt Q8IBS5); test: PfCDPK4 kinase inhibitors, biochemical, TCAMS library (AID 1159588; cut-off not given, nearly all actives have IC50 up to about 0.91 µM); details: recombinant PfCDPK4, Kinase-Glo ATP depletion luminescence
# Sequence of Calcium-dependent protein kinase 4 (Plasmodium falciparum (isolate 3D7)) (Q8IBS5 whole entry, looked up): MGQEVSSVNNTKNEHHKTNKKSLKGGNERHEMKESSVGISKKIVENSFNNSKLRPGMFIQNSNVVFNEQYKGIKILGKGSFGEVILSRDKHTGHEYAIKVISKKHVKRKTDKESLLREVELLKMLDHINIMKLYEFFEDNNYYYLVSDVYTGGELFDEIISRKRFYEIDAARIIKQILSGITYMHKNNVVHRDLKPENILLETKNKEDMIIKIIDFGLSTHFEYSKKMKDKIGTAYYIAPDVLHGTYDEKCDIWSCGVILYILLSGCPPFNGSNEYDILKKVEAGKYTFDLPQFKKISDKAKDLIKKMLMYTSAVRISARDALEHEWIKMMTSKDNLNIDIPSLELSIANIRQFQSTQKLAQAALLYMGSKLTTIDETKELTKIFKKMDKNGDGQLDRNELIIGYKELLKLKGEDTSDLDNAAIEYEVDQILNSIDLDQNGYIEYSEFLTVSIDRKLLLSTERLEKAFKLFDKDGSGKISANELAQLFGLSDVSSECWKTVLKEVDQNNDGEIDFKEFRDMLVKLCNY
# Sequence of Protein kinase 7 (PK7), Plasmodium falciparum 3D7 (PF3D7_0213400) (Q7YTF7 1-343): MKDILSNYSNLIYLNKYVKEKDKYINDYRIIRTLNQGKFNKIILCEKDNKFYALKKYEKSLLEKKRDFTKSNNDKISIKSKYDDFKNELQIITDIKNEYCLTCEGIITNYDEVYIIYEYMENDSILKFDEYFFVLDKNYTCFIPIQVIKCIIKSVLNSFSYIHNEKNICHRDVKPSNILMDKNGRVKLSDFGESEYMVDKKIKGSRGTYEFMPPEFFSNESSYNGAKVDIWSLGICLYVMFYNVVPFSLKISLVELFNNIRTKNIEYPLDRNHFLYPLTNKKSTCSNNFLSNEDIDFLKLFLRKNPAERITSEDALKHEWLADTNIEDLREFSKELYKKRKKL
# Sequence of Plasmodium falciparum protein kinase 6 (PK6, PF3D7_1337100) (Q8IDW1 1-305): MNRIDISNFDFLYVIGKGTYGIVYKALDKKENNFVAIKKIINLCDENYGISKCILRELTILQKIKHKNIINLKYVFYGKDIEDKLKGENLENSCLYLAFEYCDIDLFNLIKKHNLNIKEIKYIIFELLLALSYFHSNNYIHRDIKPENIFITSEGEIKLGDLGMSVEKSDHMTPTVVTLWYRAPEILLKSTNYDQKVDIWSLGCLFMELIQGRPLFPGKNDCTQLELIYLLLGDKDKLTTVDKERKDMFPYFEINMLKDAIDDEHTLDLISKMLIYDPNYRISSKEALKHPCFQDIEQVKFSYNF
# Sequence of Calcium-dependent protein kinase 1 (Plasmodium falciparum (isolate 3D7)) (P62344 whole entry, looked up): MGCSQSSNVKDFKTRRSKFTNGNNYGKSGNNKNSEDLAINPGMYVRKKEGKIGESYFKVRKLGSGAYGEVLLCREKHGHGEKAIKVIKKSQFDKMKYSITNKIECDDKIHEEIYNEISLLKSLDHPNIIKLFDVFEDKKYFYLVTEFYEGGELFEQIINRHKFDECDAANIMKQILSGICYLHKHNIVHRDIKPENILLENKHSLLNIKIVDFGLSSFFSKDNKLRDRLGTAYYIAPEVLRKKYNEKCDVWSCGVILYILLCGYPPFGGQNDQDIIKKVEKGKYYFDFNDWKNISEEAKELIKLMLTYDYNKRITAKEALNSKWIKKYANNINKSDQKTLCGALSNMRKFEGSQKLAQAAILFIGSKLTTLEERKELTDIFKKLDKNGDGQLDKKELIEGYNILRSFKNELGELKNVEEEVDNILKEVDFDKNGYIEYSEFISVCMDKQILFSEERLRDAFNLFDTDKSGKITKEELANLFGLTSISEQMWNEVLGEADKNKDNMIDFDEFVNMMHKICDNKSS
# Sequence of L-lactate dehydrogenase (Plasmodium falciparum (isolate CDC / Honduras)) (Q27743 whole entry, looked up): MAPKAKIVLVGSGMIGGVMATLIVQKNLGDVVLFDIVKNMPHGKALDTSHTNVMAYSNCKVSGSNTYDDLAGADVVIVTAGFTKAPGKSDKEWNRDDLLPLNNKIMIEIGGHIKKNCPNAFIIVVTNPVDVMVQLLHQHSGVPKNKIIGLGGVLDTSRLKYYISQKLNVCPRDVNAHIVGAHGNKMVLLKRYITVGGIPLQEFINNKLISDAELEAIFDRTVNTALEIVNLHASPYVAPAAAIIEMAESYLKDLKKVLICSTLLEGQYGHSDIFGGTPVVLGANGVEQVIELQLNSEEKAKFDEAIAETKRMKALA
Compound,growth inhibition [1],inhibition [2],inhibition [3],growth inhibition [4],outcome [5],outcome [6],outcome [7],outcome [8]
FC(F)(F)c1cccc(CCNc2nccc(NCc3ccc(Cl)cc3Cl)n2)c1,59% (active),8%,1%,97% (active),inactive,inactive,inactive,inactive
Cc1cc(N[C@@H](Cc2ccccc2)C(=O)NCc2cccc(F)c2)nc(NCCc2cccs2)n1,22%,9%,2%,99% (active),inactive,inactive,inactive,inactive
CCn1c(SCC(=O)Nc2cc(C(F)(F)F)ccc2Cl)nc2ccccc2c1=O,95% (active),8%,3%,93% (active),inactive,inactive,inactive,inactive
Oc1cccc(CNCCCN(Cc2ccccc2)c2ccccc2)c1,97% (active),7%,-6%,99% (active),inactive,inactive,inactive,inactive
CC1CN(Cc2ccc(-c3ccc(-c4nc5ccccc5[nH]4)cc3)cc2)CC(C)O1 (stereo not given),96% (active),48%,3%,98% (active),inactive,inactive,inactive,inactive
O=[N+]([O-])c1cccc(CNCC2CCC(CNCc3cccc([N+](=O)[O-])c3)CC2)c1 (stereo not given),76% (active),39%,-1%,100% (active),inactive,inactive,inactive,inactive
S=C(NCCCCCN1CCC(c2c[nH]c3ccccc23)CC1)Nc1cc(Cl)cc(Cl)c1,35%,25%,-4%,100% (active),inactive,inactive,inactive,inactive
Cc1cc(N(C)C2CCN(CC3CCCCC3)C2)nc(Nc2ccc(Br)cc2)n1 (stereo not given),38%,14%,-1%,98% (active),inactive,inactive,inactive,inactive
O=C(Nc1ccc(OC2CCN(Cc3ccsc3)CC2)c(Cl)c1)c1ccc(F)cc1,83% (active),31%,0%,98% (active),inactive,inactive,inactive,inactive
Cc1c(Cl)ccc2c(C(=O)Nc3ccncc3)cc(-c3cccnc3)nc12,83% (active),16%,-3%,99% (active),inactive,inactive,inactive,inactive
Cc1ccc(Sc2ccc(NC(=O)CN3CCN(C(=O)c4ccco4)CC3)cc2)cc1C,84% (active),14%,1%,92% (active),inactive,inactive,inactive,inactive
O=C(Nc1cc(C(F)(F)F)cc(C(F)(F)F)c1)c1cccc([N+](=O)[O-])c1,15%,23%,-2%,93% (active),inactive,inactive,inactive,inactive
CN(C(=O)C1(c2ccc(Cl)cc2)CC1)C1CCN(CCCCCNC(=O)/C=C/c2ccc(Cl)c(Cl)c2)CC1,0%,91% (active),-2%,88% (active),inactive,inactive,inactive,inactive
COc1ccc(NC(=O)NC2CCN(CCCCCNC(=O)/C=C/c3ccc(Cl)c(Cl)c3)C2)c(OC)c1 (stereo not given),9%,24%,-3%,96% (active),inactive,inactive,inactive,inactive
Oc1ccc(CCNCCCCCCNCCc2ccc(Cl)c3ccccc23)cc1O,1%,22%,-4%,99% (active),inactive,inactive,inactive,inactive
Cc1cc(NCCC(=O)Nc2ccccc2)nc(NCCc2ccccc2)n1,8%,-8%,-3%,99% (active),inactive,inactive,inactive,inactive
Cc1cc(N[C@@H](CC(C)C)C(=O)Nc2ccccc2)nc(NCC2CCCCC2)n1,95% (active),8%,1%,101% (active),inactive,inactive,inactive,inactive
COc1ccc2nccc([C@@H](O)CN3CCC(NC(=O)c4cc5c(Cl)cc(Cl)cc5[nH]4)CC3)c2c1,98% (active),22%,-3%,100% (active),inactive,inactive,inactive,inactive
COc1cccc(NC(=O)Nc2ccc(Nc3nc(C)cc(N4CCCC4)n3)cc2)c1,100% (active),28%,-1%,101% (active),inactive,inactive,inactive,inactive
O=C(c1ccc([N+](=O)[O-])o1)N1CCN(c2nc3c(Cl)cccc3s2)CC1,87% (active),-12%,6%,91% (active),inactive,inactive,inactive,inactive

Compound,growth inhibition [1],inhibition [2],inhibition [3],growth inhibition [4],outcome [5],outcome [6],outcome [7],outcome [8]
CCCCc1ccc(Cc2cnc3nc(N)nc(N)c3c2C)cc1,5%,64% (active),5%,96% (active),inactive,inactive,inactive,inactive
Cc1nc2c(=O)sc3ccccc3c2n1Cc1ccccc1,26%,-1%,1%,95% (active),inactive,inactive,inactive,inactive
COc1ccc(CNC2CCN(C)CC2)cc1-c1ccc(OC)c(S(=O)(=O)NCc2ccccc2)c1,95% (active),10%,5%,99% (active),inactive,inactive,inactive,inactive
COc1ccc(NC(=O)c2ccc(OCCCCCCCOc3ccc(C(=O)Nc4ccc(OC)c(N5CCN(C)CC5)c4)cc3)cc2)cc1N1CCN(C)CC1,91% (active),98% (active),-5%,96% (active),inactive,inactive,inactive,inactive
COc1ccc(C2CCC(NCCCCNC(=O)c3ccc(NC(=O)c4ccc(Cl)cc4)cc3)CC2)cc1 (stereo not given),7%,23%,-6%,99% (active),inactive,inactive,inactive,inactive
S=C(NCCc1ccccc1)Nc1ccc2ncsc2c1,3%,-20%,-3%,96% (active),inactive,inactive,inactive,inactive
Cc1cc(NC(=O)Nc2ccc(Cl)cc2F)c2ccccc2n1,71% (active),10%,2%,100% (active),inactive,inactive,inactive,inactive
O=C(Nc1cccc(-c2ccc(-c3nc4ccc(F)cc4[nH]3)cc2)c1)c1ccncc1,96% (active),52% (active),-5%,101% (active),inactive,inactive,inactive,inactive
CN=C(N)c1ccc(NC(=O)Nc2ccc(C(N)=NC)cc2)cc1,71% (active),-5%,-2%,84% (active),inactive,inactive,inactive,inactive
C=CCc1cc(Br)ccc1OCCCOc1c(N)nc(N)nc1N,0%,47%,4%,92% (active),inactive,inactive,inactive,inactive
FC(F)(F)c1ccc2nc(-c3ccc(-c4ccc(CNCCN5CCNCC5)cc4)s3)[nH]c2c1,79% (active),17%,-2%,94% (active),inactive,inactive,inactive,inactive
Cc1nnsc1C(=O)Nc1cccc(-c2ccc(-c3nc4ccc(C(F)(F)F)cc4[nH]3)cc2)c1,97% (active),62% (active),3%,99% (active),inactive,inactive,inactive,inactive
CC(C)(C)N1CCC(N(Cc2ccc(-c3ccc(C(F)(F)F)cc3)cc2)C(=O)Cn2c(CCc3cccc(F)c3F)nc(=O)c3cccnc32)CC1,53% (active),94% (active),3%,100% (active),inactive,inactive,inactive,inactive
Clc1cc(Cl)cc(Nc2ccnc(Nc3cc(Cl)cc(Cl)c3)n2)c1,73% (active),11%,-1%,99% (active),inactive,inactive,inactive,inactive
Cc1ccc(NC(=O)Nc2ccc(I)c(OCCN(C)C)c2)cc1Cl,22%,11%,-4%,98% (active),inactive,inactive,inactive,inactive
CC(=O)N1N=C(c2ccc(Cl)cc2)Sc2c1nc(-c1ccccc1)n2C(C)=O,81% (active),-3%,3%,105% (active),inactive,inactive,inactive,inactive
c1ccc2c(c1)CN(CC1CCOCC1)CC1(CCN(Cc3c[nH]c4cnccc34)CC1)O2,7%,21%,-3%,99% (active),inactive,inactive,inactive,inactive
COc1ccc2ncc(OC)c(CCN3CC[C@@H](NCc4ccc5c(n4)NC(=O)CS5)[C@H](O)C3)c2n1,99% (active),21%,4%,94% (active),inactive,inactive,inactive,inactive
CC(C)Cn1c(Sc2ccc(C#N)c([N+](=O)[O-])c2)nnc1-c1ccc(N(C)C)cc1,98% (active),4%,4%,98% (active),inactive,inactive,inactive,inactive
Cc1cccc2[nH]c(-c3ccc(-c4cccc(CN5CC(C)OC(C)C5)c4)s3)nc12 (stereo not given),79% (active),6%,-5%,98% (active),inactive,inactive,inactive,inactive
